Data: ChEMBL document CHEMBL3988442, “University of Dundee, Small-Polar-MMV Screening Library” (2021)
Among all 48,000 compounds or so, about 13,000 (27%) showed an effect of 50% or more. The list shows a part of the results.

system: Wolbachia pipientis; assay: Anti-Wolbachia Cell-Based Screen; type: functional; set-up: scale not given: in the data most compounds retested in dose-response had high values; conditions: 5 µM

In order of falling “Percent Effect” value:
1. CC1CN(c2ncnc3c2cnn3C)CCN1c1nccs1 (stereo not drawn)  136.1%
2. CN(Cc1ccncc1)C(=O)NCc1nnc2n1CCCCC2  124.1%
3. COCC1COCCC12CCN(S(=O)(=O)c1ccccc1C)CC2 (stereo not drawn)  121.7%
4. COCC1COCCC12CCN(S(=O)(=O)c1cccnc1)CC2.O=C(O)C(F)(F)F (stereo not drawn)  117.9%
5. Cc1nc(CN2CCC3(CC2)CC(c2cccnc2)C(=O)N3C)cs1.O=C(O)C(F)(F)F.O=C(O)C(F)(F)F (stereo not drawn)  114.5%
6. Cc1ccc(CN2CCC3(CC2)CC(c2cccnc2)C(=O)N3C)o1.O=C(O)C(F)(F)F.O=C(O)C(F)(F)F (stereo not drawn)  111.7%
7. COCC1COCCC12CCN(S(=O)(=O)c1ccccc1)CC2 (stereo not drawn)  111.6%
8. Cc1cccc(CN2CCC3(CC2)CC(c2cccnc2)C(=O)N3C)n1.O=C(O)C(F)(F)F.O=C(O)C(F)(F)F (stereo not drawn)  108%
9. Cc1nn(C)c(Cl)c1C1CCCN1C(=O)c1cnc[nH]1 (stereo not drawn)  106.1%
10. COCCCN(Cc1cnc(C2CCCCC2)nc1)C1CCN(C)CC1  105.2%
11. COCCCN(Cc1cnc(N2CCCC2)nc1)C1CCN(C)CC1  104.1%
12. CC1CN(c2ncnc3sccc23)CCN1c1nccs1 (stereo not drawn)  102.8%
13. COCC1COCCC12CCN(S(=O)(=O)c1ccc(C)cc1)CC2 (stereo not drawn)  101.4%
14. Cc1nn(C)c(Cl)c1C1CCCN1C(=O)c1ccc[nH]1 (stereo not drawn)  99.71%
15. COc1c(C2CCCN2C(=O)c2cnc[nH]2)c(C)nn1C (stereo not drawn)  99.16%
16. CN(Cc1ccc(O)cc1)C(=O)NCc1nnc2n1CCCCC2  89.08%
17. Cc1cc(-c2nn(C)c(Cl)c2CN2CC[C@H](CO)[C@@H](O)C2)no1  35.82%
18. OCC1COCCN(c2ncccc2C(F)(F)F)C1 (stereo not drawn)  17.46%
19. Cc1nn(C)c(Cl)c1C1CCCN1C(=O)c1cc(Cl)c[nH]1 (stereo not drawn)  15.12%
20. CCCNC(=O)Cn1nc(C(C)C)c2cnn(C(C)(C)C)c2c1=O  13.78%
21. COCC1COCCC12CCN(C(=O)CCOc1ccccc1)CC2 (stereo not drawn)  9.795%
22. CC(C)(C)c1cn2nc(N3CCOC(Cn4cncn4)C3)sc2n1 (stereo not drawn)  9.569%
23. COc1c(C2CCCN2C(=O)c2cc(Cl)c[nH]2)c(C)nn1C (stereo not drawn)  7.72%
24. Cn1cc(C2CCCN2CCCc2nc(-c3cccs3)no2)cn1 (stereo not drawn)  7.461%
25. Cc1ccc(CN2CCC3(CC2)CC3CN(C)Cc2cccnc2)o1.O=C(O)C(F)(F)F.O=C(O)C(F)(F)F.O=C(O)C(F)(F)F (stereo not drawn)  5.127%
26. CN(c1ncnc2c1CCC2)C1CCCN(c2cccnn2)C1 (stereo not drawn)  4.941%
27. COCCn1/c(=N/C(=O)C(C)C)sc2cc(Cl)ccc21  4.263%
28. Cc1ccc(C)c2c(O)cc(CN3CCC(c4nncn4C)CC3)nc12  4.156%
29. COCCN1CCC(CN(Cc2ccncc2)C2CCC2)CC1  3.665%
30. COC(=O)CNC(=O)CSCc1nc(O)c2cc(C(C)C)sc2n1  2.369%
31. CCc1cc(N[C@@H](CO)C(N)=O)n2nc(C)c(C)c2n1  2.16%
32. CC(C)C(CCO)NC(=O)Nc1cc(F)ccc1-n1cccn1 (stereo not drawn)  1.933%
33. CNC(=O)c1sc(C(NC(=O)c2ccccc2)C2CC2)nc1C (stereo not drawn)  1.807%
34. CC(=O)NCCCSC1CCN(c2ccccc2Cl)C1=O (stereo not drawn)  1.299%
35. Cc1cc(C(=O)N2CCC3(CC2)CC(c2cccnc2)C(=O)N3C)no1.O=C(O)C(F)(F)F (stereo not drawn)  1.086%
36. C=C(C)COc1cccc(C(=O)N2CCC3(CCOCC3)CC2)c1  0.8095%
37. COc1ccc(F)c(CN2CCCC(O)(CNCc3ncc[nH]3)C2=O)c1 (stereo not drawn)  0.3473%
38. CCc1sc(C(=O)Nc2cnn(CC(N)=O)c2)cc1C  -1.226%
39. O=C(Nc1nncs1)NC1CCc2ccccc21 (stereo not drawn)  -2.226%
40. COCCCN1CCc2cncnc2C1  -3.846%
41. Cn1cc(-c2csc(N3CCN(c4nccs4)CC3)n2)cn1  -4.686%
42. Cc1cnn(CC2CCCN2c2ncnc3sccc23)c1 (stereo not drawn)  -4.98%
43. CCO[C@@H]1CO[C@@]2(CCCN(S(=O)(=O)c3cccnc3)C2)C1.O=C(O)C(F)(F)F  -5.792%
44. COCC1COCCC12CCN(C(=O)CCc1ccccc1)CC2 (stereo not drawn)  -6.521%
45. COCCCN(C(=O)c1ccc(-n2ccnc2)cc1)C1CCN(C)CC1  -6.688%
46. Cc1cccc(CN2CCC3(CC2)CC(Oc2cccnc2)C3)n1.O=C(O)C(F)(F)F.O=C(O)C(F)(F)F  -6.69%
47. O=c1c2ccccc2nnn1CN(CC1CCOC1)C1CC1 (stereo not drawn)  -7.02%
48. COCCN1CCC(CN(Cc2ccncc2)C2CCCCC2)CC1  -7.976%
49. Cc1nc(CN2C[C@@H]3CN(C(=O)C4(C#N)CC4)C[C@@H]3C2=O)cs1.O=C(O)C(F)(F)F  -7.986%
50. CCn1nc(C)cc1C(=O)OCCNc1ncnc2ccccc12  -8.299%
51. c1ccc(-c2noc([C@@H]3Cc4nc[nH]c4CN3)n2)cc1  -8.482%
52. CCOCC1COCCC12CCN(C(=O)CC1=CCCCC1)CC2 (stereo not drawn)  -10.97%
53. CCOCC1COCCC12CCN(C(=O)CS(C)(=O)=O)CC2 (stereo not drawn)  -11.35%
54. COc1c(C2CCCN2c2ncnc3c2cnn3C)c(C)nn1C (stereo not drawn)  -11.95%
55. CCn1cc2c(n1)CN(S(=O)(=O)c1cccnc1)CC2COC.O=C(O)C(F)(F)F (stereo not drawn)  -12.46%
56. c1cnn(CC2CN(c3ncnc4sccc34)CCO2)c1 (stereo not drawn)  -13.3%
57. CN(Cc1ncnn1C)C(=O)Nc1ccc(OC(F)F)cc1  -14.3%
58. COCCn1cnnc1C(C)NC(=O)c1[nH]c2c(C)cc(C)cc2c1C (stereo not drawn)  -15.82%
59. Cc1csc(CNC(=O)N(C)Cc2nnc3n2CCC3)n1  -16.98%
60. O=C(NCc1nnc2n1CCCCC2)N(Cc1ccccn1)C1CC1  -22.11%
61. COCC1COCCC12CCN(C(=O)CC1=CCCCC1)CC2 (stereo not drawn)  -25.41%
62. O=C(Cc1ccco1)N1CCC2(CCOCC2COCC2CC2)CC1 (stereo not drawn)  -44.1%
63. CCc1nc(C)c(C(=O)NCCNc2ncnc3sccc23)s1  -61.04%
